{"source": "PubChem BioAssay (EPA / NIEHS)", "note": "Values joined by “and” are separate entries in the source; they are usually repeats but may differ in a detail not shown here. Equal entries are not always repeated. Where a structure was tested more than once in an assay, its records may differ in their call. Active and inactive are the calls of the source. The calls were made as follows: active = hit-call score of the fitted dose curve at least 0.9, where 1 is the maximum; inactive = score below 0.9."}
{"experiment": "ATG_BRE_CIS: Attagene CIS-FACTORIAL HepG2 Assay for human Bone Morphogenetic Protein (BMP) Response Element (BRE) (AID 2282933)", "details": "HepG2 BMP response element reporter, Attagene transcription factor profiling; actives raise or lower the signal", "description": "ATG_CIS is a cell-based, multiplexed-readout assay that uses HepG2, a human liver cell line, with measurements taken at 24 hours after chemical dosing in a 24-well plate.ATG_BRE_CIS is one of 52 assay component(s) measured or calculated from the ATG_CIS assay. It is designed to make measurements of mRNA induction, a form of inducible reporter, as detected with fluorescence intensity signals by Reverse transcription polymerase chain reaction (RT-PCR) and Capillary electrophoresis technology.Data from the assay component ATG_BRE_CIS was analyzed into 1 assay endpoint. This assay endpoint, ATG_BRE_CIS, was analyzed with bidirectional fitting relative to DMSO as the negative control and baseline of activity. Using a type of inducible reporter, measures of mRNA for gain or loss-of-signal activity can be used to understand the reporter gene at the transcription factor-level as they relate to the gene SMAD1. Furthermore, this assay endpoint can be referred to as a primary readout, because this assay has produced multiple assay endpoints where this one serves a reporter gene function. To generalize the intended target to other relatable targets, this assay endpoint is annotated to the dna binding intended target family, where the subfamily is Smad protein.\nHuman liver HepG2 cells are transiently transfected with multiple reporter transcription units (MRTUs) in 6-well plates using FuGene 6 reagent (Roche; 3 ml FuGene/1 mg DNA). The MRTU constructs are regulated by a cis-regulating element (promoter). […] A major difference between the CIS and TRANS system is that in CIS activities of endogenous TFs are measured, whereas the TRANS assay evaluates changes in activities of exogenous, chimeric NR-Gal4 proteins. […] At the end of 24 hour incubation, total RNA was isolated using TriZol reagent (Invitrogen). The isolated RNA is then reverse-transcribed using oligo(dT) primer and Mo-MLV reverse transcriptase (Invitrogen) with DNAse I (Ambion) treatment for 30 min. The one-tenth of the produced cDNA was amplified by PCR using Taq DNA polymerase (Invitrogen) and two reporter sequence-specific primers. The PCR products were fluorescently labeled by primer extension with 6-arboxyfluorescein (6-FAM) 5'-labeled reporter sequence-specific primer (2 min at 95 C, 20 s at 68 C and 10 min at 72 C) and these products were digested with 5U of HpaI (New England Biolabs) for 2h at 37 C. The fragments were purified using Qiaquick PCR columns (Qiagen), analyzed on an ABI 3130xL genetic analyzer (Applied Biosystems) with peak positions identified by using a set of X-rhodamine (ROX)-labeled MapMarker1000 molecular weight standards (BioVentures). The raw capillary electrophoresis data was processed using Attagraph software (Attagene)."}
{"compound": "CCN(Cc1c(F)cccc1Cl)c1c([N+](=O)[O-])cc(C(F)(F)F)cc1[N+](=O)[O-]", "AC50": "1.4 µM (active)"}
{"compound": "CCCCOCCOCCOCc1cc2c(cc1CCC)OCO2", "outcome": "inactive"}
{"compound": "N[C@@H](Cc1cc(I)c(Oc2ccc(O)c(I)c2)c(I)c1)C(=O)O", "outcome": "inactive"}
{"compound": "O=C(c1ccc(O)cc1O)c1ccc(O)cc1O", "outcome": "inactive"}
{"compound": "CCOC(=O)c1ccc(O)cc1", "outcome": "inactive", "AC50": "166 µM (active)"}
{"compound": "CCOC(=O)C(C)Oc1ccc(Oc2nc3ccc(Cl)cc3o2)cc1", "note": "(stereo unspecified)", "outcome": "inactive"}
{"compound": "O=C(Nc1ccc([N+](=O)[O-])cc1Cl)c1cc(Cl)ccc1O", "AC50": "0.652 µM (active)"}
{"compound": "C#C[C@]1(O)CC[C@H]2[C@@H]3CCC4=CC(=O)CC[C@@H]4[C@H]3CC[C@@]21CC", "outcome": "inactive"}
{"compound": "S=C(S)NCCNC(=S)S.[Mn+2].[S-]C([S-])=NCCN=C([S-])[S-].[Zn+2]", "outcome": "inactive"}
{"compound": "OB(O)O", "outcome": "inactive"}
{"compound": "N#CSCSc1nc2ccccc2s1", "outcome": "inactive", "AC50": "3.03 µM (active)"}
{"compound": "CCCCC(CC)COC(=O)c1ccccc1C(=O)O", "note": "(stereo unspecified)", "outcome": "inactive"}
{"compound": "CCCOC(=O)c1ccc(C(=O)OCCC)nc1", "outcome": "inactive"}
{"compound": "COc1nc(C)nc(NC(=O)NS(=O)(=O)c2ccccc2OCCCl)n1", "outcome": "inactive"}
{"compound": "O=C(O)c1ccccc1", "outcome": "inactive"}
{"compound": "C#CCOC(=O)[C@@H](C)Oc1ccc(Oc2ncc(Cl)cc2F)cc1", "outcome": "inactive"}
{"compound": "CCOC(=O)[C@H](C)Oc1ccc(Oc2nc3ccc(Cl)cc3o2)cc1", "outcome": "inactive"}
{"compound": "C=CCOC(Cn1ccnc1)c1ccc(Cl)cc1Cl", "note": "(stereo unspecified)", "AC50": "33.7 µM (active)"}
{"compound": "Cc1nn(C)c(Oc2ccccc2)c1C=NOCc1ccc(C(=O)OC(C)(C)C)cc1", "AC50": "0.0409 µM (active)"}
{"compound": "CC(=O)[C@H]1CC[C@H]2[C@@H]3CCC4=CC(=O)CC[C@]4(C)[C@H]3CC[C@]12C", "AC50": "33.4 µM (active) and 24.3 µM (active) and 33.7 µM (active)"}
{"compound": "CC(C)(C)[C@@H](O)[C@@H](Cc1ccc(Cl)cc1)n1cncn1", "AC50": "13.7 µM (active)"}
{"compound": "CCOC(=O)COc1cc(-n2ncc(C(F)(F)F)c(C)c2=O)c(F)cc1Cl", "outcome": "inactive"}
{"compound": "CCSC(=O)N(CC(C)C)CC(C)C", "outcome": "inactive"}
{"compound": "CC(=O)S[C@@H]1CC2=CC(=O)CC[C@]2(C)[C@H]2CC[C@@]3(C)[C@@H](CC[C@@]34CCC(=O)O4)[C@H]12", "outcome": "inactive", "AC50": "70.9 µM (active) and 152 µM (active)"}
{"compound": "c1ccc(Nc2ccccc2)cc1", "AC50": "16.6 µM (active)", "outcome": "inactive"}
{"compound": "CCC(O)=C1C(=O)CC(C(=O)O)CC1=O", "note": "(stereo unspecified)", "outcome": "inactive"}
{"compound": "COc1c(Cl)ccc(Cl)c1C(=O)O", "outcome": "inactive"}
{"compound": "CC1(C)C(C=C(Cl)Cl)C1C(=O)OCc1cccc(Oc2ccccc2)c1", "note": "(stereo unspecified)", "outcome": "inactive"}
{"compound": "COC(=O)c1ccccc1S(=O)(=O)NC(=O)Nc1nc(OC(F)F)cc(OC(F)F)n1", "outcome": "inactive"}
{"compound": "CCOC(=O)C(C)Oc1ccc(Oc2cnc3cc(Cl)ccc3n2)cc1", "note": "(stereo unspecified)", "outcome": "inactive"}
{"compound": "O=C(O)C1(C(=O)Nc2ccc(Cl)cc2Cl)CC1", "outcome": "inactive"}
{"compound": "CCN(CC)C(=O)c1cccc(C)c1", "outcome": "inactive"}
{"compound": "COC(=O)c1ccc(CNS(C)(=O)=O)cc1S(=O)(=O)NC(=O)Nc1nc(OC)cc(OC)n1", "outcome": "inactive"}
{"compound": "CCCCC(CC)CN1C(=O)C2C3C=CC(C3)C2C1=O", "note": "(stereo unspecified)", "AC50": "45.3 µM (active)"}
{"compound": "CCCN(CCC)C(=O)SCC", "outcome": "inactive"}
{"compound": "CN(C)C(=O)Nc1ccc(Cl)c(Cl)c1", "outcome": "inactive", "AC50": "22.2 µM (active)"}
